Data on one sequence can be found in publication PMC7862700, “An all-to-all approach to the identification of sequence-specific readers for epigenetic DNA modifications on cytosine”.

Common to all, as to experiment: DAPPL (digital affinity profiling via proximity ligation, sequencing); 10 mM Tris-HCl pH 7.5, 50 mM NaCl, 1 mM DTT, 4% glycerol, room temperature, 30 min; GST-TFs on glutathione beads, 16-mer random dsDNA library, 0.1% formaldehyde crosslink after washing; high values mean tight binding
The target of test [1] is T1, FEV (Homo sapiens, UniProt Q99581 1-238).
T1 sequence: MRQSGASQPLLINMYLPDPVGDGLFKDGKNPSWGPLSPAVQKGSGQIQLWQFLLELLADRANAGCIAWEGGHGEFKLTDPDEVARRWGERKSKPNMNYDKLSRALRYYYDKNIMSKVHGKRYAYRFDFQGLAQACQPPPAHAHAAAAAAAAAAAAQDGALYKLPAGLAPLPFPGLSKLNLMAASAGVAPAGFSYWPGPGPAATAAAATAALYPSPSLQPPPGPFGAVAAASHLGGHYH
The note with it: protein: recombinant; tags: N-terminal GST; dsDNA, one strand shown. Put shortly:
(§1)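 Each value of binding signal is a hexamer's read frequency for a factor divided by the same hexamer's frequency in the tag-only sample. Barcoded, bead-captured GST fusions of human transcription factors made in yeast were pooled with that sample and incubated with 200 nmole of a random double-stranded 16-mer DNA library in Tris/NaCl/DTT/glycerol buffer at room temperature for 30 min. Washing, 0.1% formaldehyde crosslinking, proximity ligation, PCR and Illumina NextSeq500 sequencing followed.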

The target of test [2] is ETV5 (Homo sapiens, UniProt P41161 1-510). The note with it: protein: recombinant; tags: N-terminal GST; dsDNA, one strand shown. Put shortly: as §1
Chain of ETV5 (P41161 whole entry): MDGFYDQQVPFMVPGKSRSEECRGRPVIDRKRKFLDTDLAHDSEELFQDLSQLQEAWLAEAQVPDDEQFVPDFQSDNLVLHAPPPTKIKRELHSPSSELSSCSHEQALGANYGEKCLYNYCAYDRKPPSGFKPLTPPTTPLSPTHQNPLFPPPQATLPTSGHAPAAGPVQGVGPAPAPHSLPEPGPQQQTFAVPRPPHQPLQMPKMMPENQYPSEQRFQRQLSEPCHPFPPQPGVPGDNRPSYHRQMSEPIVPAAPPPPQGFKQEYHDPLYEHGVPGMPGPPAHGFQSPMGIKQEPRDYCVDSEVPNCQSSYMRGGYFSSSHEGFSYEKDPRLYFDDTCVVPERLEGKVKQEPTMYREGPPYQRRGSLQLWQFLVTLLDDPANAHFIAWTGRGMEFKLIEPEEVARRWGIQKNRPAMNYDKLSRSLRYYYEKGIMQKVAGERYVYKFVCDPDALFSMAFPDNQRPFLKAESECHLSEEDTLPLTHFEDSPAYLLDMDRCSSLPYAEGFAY
Test [3] has as its target HSF1 (Homo sapiens, UniProt Q00613 1-529). The note with it: protein: recombinant; tags: N-terminal GST; chain copies: 3; dsDNA, one strand shown. Put shortly: as §1
Test [4] concerns the target T2, SPIC (Homo sapiens, UniProt Q8N5J4 1-248).
T2 sequence: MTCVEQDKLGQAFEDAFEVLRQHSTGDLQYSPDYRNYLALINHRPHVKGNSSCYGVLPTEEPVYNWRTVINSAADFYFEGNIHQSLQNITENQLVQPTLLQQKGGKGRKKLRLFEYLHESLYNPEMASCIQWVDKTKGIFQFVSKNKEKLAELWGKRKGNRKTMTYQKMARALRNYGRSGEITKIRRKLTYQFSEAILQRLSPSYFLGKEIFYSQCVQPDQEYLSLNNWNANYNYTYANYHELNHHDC
The note with it: protein: recombinant; tags: N-terminal GST; dsDNA, one strand shown. Put shortly: as §1

Test [5] has as its target ELF4 (Homo sapiens, UniProt Q99607 1-663). To be noted: protein: recombinant; tags: N-terminal GST; dsDNA, one strand shown. Put shortly:
as §1

Test [6] deals with T3, ELK4 (Homo sapiens, UniProt P28324-2 1-405).
T3 sequence: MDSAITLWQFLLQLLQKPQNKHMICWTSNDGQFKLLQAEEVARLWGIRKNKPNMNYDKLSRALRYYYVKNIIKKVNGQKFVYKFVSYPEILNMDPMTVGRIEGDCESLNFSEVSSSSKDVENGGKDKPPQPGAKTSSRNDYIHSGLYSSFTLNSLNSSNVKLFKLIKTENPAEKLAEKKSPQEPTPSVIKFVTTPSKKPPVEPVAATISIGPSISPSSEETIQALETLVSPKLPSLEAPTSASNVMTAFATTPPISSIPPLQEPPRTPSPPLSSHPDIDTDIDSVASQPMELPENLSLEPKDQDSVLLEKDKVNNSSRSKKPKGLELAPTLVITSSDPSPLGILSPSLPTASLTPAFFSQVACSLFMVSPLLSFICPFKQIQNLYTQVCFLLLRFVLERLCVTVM
To be noted: protein: recombinant; tags: N-terminal GST; dsDNA, one strand shown. Put shortly:
as §1

The target in test [7] is T4, ETV2 (Homo sapiens, UniProt O00321 1-342).
T4 sequence: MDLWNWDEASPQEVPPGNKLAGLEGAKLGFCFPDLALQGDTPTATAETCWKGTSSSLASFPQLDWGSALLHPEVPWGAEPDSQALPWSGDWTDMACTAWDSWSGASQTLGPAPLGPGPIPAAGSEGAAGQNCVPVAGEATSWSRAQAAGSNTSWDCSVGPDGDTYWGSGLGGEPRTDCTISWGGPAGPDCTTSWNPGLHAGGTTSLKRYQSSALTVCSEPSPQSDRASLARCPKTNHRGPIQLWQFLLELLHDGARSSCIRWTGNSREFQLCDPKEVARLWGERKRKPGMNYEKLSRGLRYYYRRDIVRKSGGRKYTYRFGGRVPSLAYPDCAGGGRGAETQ
The note with it: protein: recombinant; tags: N-terminal GST; dsDNA, one strand shown. Put shortly: as §1

Test [8] deals with T5, ELF3 (Homo sapiens, UniProt P78545 1-371).
T5 sequence: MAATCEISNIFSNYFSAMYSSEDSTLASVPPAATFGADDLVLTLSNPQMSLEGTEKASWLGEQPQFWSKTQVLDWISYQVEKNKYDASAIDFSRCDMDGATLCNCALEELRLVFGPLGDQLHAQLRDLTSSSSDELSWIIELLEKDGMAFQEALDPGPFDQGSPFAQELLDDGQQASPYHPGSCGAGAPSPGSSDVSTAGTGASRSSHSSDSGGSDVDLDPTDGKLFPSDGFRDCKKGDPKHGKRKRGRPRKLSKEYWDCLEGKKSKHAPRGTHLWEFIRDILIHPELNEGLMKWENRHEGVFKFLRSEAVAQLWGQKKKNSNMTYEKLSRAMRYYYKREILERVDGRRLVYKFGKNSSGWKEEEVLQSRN
The note with it: protein: recombinant; tags: N-terminal GST; dsDNA, one strand shown. Put shortly: as §1

For test [9], the target named is CRX (Homo sapiens, UniProt O43186 1-299). The note with it: protein: recombinant; tags: N-terminal GST; dsDNA, one strand shown. Put shortly:
as §1

Test [10] addresses ETV1 (Homo sapiens, UniProt P50549 1-477). To be noted: protein: recombinant; tags: N-terminal GST; dsDNA, one strand shown. Put shortly: as §1
For test [11], the target named is T6, ERF (Homo sapiens, UniProt P50548 1-548).
T6 sequence: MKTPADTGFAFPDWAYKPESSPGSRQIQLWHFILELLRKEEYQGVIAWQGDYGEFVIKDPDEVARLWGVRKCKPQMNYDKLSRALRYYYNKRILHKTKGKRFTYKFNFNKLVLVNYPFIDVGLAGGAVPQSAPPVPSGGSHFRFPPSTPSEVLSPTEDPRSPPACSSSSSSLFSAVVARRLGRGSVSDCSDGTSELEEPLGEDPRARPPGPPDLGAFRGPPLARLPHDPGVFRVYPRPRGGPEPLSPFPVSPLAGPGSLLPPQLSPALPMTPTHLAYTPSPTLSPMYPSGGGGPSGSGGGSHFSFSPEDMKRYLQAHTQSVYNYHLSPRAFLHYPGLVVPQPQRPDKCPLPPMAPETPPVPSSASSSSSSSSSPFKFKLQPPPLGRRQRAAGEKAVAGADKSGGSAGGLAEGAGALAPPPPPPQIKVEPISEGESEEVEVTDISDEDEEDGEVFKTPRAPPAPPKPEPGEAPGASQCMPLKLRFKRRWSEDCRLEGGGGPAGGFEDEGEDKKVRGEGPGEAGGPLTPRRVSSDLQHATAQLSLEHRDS
The note with it: protein: recombinant; tags: N-terminal GST; dsDNA, one strand shown. Put shortly: as §1

The target of test [12] is T7, ETV3L (Homo sapiens, UniProt Q6ZN32 1-361).
T7 sequence: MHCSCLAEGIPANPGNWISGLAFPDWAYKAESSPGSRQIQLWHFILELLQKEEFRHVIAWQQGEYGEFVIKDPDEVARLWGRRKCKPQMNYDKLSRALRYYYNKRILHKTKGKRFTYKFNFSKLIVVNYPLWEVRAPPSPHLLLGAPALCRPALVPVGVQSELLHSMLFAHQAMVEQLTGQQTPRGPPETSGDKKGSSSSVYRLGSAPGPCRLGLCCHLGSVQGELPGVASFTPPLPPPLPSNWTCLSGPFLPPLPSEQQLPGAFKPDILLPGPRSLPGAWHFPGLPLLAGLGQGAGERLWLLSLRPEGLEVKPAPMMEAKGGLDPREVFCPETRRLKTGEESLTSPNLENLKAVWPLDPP
The note with it: protein: recombinant; tags: N-terminal GST; dsDNA, one strand shown. Put shortly:
as §1

Test [13] addresses T8, ETS2 (Homo sapiens, UniProt P15036 1-469).
T8 sequence: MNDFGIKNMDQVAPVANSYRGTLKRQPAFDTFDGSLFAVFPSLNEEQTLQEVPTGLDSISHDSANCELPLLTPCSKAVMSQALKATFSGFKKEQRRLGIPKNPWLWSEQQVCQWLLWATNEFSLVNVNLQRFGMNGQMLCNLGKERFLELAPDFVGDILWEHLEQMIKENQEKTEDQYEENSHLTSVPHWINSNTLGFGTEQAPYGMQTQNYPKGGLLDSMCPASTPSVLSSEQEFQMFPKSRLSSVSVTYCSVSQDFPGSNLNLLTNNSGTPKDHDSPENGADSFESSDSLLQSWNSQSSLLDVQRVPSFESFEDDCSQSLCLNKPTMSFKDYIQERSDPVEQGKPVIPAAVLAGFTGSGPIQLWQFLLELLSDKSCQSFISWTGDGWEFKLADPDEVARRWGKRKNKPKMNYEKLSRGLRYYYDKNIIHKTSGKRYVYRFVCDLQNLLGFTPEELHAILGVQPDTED
The note with it: protein: recombinant; tags: N-terminal GST; dsDNA, one strand shown. Put shortly:
as §1

Test [14] concerns the target T9, SPDEF (Homo sapiens, UniProt O95238 1-335).
T9 sequence: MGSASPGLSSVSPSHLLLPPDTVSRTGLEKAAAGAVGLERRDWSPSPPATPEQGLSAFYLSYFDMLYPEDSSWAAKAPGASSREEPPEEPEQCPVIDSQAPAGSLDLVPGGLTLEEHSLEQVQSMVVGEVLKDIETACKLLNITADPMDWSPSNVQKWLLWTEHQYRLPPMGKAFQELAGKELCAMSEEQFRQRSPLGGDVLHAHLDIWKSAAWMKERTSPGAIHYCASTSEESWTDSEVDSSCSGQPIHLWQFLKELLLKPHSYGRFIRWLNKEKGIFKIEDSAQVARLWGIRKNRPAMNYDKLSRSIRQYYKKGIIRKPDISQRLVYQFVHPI
The note with it: protein: recombinant; tags: N-terminal GST; dsDNA, one strand shown. Put shortly: as §1

Test [15] concerns the target T10, ETV7 (Homo sapiens, UniProt Q9Y603 1-341).
T10 sequence: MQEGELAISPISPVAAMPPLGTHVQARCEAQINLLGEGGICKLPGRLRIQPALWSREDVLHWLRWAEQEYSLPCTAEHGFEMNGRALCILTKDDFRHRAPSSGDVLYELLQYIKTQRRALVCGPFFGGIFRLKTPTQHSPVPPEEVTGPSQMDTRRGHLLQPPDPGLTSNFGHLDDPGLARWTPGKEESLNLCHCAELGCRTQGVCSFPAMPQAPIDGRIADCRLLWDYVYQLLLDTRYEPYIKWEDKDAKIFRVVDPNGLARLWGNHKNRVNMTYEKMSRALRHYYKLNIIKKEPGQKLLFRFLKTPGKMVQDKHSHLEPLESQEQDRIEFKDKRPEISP
The note with it: protein: recombinant; tags: N-terminal GST; dsDNA, one strand shown. Put shortly: as §1

Test [16] has as its target T11, ELF5 (Homo sapiens, UniProt Q9UKW6-2 1-255).
T11 sequence: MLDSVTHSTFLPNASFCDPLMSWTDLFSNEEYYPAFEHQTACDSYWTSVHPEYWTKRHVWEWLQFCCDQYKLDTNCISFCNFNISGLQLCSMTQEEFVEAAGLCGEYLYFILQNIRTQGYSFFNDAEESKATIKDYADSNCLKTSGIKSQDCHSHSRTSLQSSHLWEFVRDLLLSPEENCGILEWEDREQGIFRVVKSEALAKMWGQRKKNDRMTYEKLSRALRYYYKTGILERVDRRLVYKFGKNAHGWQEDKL
The note with it: protein: recombinant; tags: N-terminal GST; dsDNA, one strand shown. Put shortly:
as §1

Test [17] concerns the target T12, ETV3 (Homo sapiens, UniProt P41162-2 1-143).
T12 sequence: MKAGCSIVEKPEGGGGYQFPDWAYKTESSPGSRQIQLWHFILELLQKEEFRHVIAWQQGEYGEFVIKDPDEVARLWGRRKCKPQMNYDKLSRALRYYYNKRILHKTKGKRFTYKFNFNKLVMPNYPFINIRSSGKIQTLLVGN
The note with it: protein: recombinant; tags: N-terminal GST; dsDNA, one strand shown. Put shortly:
as §1

For test [18], the target named is ETV6 (Homo sapiens, UniProt P41212 1-452). To be noted: protein: recombinant; tags: N-terminal GST; dsDNA, one strand shown. Put shortly: as §1
Chain of ETV6 (P41212 whole entry): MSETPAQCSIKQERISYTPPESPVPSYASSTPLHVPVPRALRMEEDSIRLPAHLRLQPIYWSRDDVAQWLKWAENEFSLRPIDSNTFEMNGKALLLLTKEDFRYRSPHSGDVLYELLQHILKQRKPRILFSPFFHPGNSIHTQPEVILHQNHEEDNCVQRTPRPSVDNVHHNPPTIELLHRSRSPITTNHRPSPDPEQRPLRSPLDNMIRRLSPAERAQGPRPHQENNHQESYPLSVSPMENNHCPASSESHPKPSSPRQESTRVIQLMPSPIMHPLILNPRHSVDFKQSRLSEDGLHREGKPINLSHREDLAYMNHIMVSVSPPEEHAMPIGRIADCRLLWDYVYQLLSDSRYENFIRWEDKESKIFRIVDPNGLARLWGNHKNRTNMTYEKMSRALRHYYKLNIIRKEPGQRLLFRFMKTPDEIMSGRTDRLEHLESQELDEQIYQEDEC

Chain of ELF4 (Q99607 whole entry): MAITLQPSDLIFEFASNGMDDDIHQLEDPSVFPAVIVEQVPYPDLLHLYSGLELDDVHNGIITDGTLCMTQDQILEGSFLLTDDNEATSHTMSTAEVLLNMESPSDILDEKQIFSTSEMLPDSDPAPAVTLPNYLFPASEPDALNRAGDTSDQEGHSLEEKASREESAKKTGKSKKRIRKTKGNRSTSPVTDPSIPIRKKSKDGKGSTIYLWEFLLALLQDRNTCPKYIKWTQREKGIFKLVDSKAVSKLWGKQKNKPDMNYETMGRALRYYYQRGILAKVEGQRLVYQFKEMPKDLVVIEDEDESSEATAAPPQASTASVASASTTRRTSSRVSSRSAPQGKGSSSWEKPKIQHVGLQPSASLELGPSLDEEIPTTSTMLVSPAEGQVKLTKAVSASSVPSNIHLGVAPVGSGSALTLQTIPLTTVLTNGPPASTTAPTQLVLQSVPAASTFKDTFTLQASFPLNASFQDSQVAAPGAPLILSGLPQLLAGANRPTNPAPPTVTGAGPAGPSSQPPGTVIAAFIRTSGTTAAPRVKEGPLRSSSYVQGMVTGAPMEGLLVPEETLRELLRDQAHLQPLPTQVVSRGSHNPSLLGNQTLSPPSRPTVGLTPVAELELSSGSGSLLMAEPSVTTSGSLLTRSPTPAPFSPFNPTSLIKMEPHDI
Chain of HSF1 (Q00613 whole entry): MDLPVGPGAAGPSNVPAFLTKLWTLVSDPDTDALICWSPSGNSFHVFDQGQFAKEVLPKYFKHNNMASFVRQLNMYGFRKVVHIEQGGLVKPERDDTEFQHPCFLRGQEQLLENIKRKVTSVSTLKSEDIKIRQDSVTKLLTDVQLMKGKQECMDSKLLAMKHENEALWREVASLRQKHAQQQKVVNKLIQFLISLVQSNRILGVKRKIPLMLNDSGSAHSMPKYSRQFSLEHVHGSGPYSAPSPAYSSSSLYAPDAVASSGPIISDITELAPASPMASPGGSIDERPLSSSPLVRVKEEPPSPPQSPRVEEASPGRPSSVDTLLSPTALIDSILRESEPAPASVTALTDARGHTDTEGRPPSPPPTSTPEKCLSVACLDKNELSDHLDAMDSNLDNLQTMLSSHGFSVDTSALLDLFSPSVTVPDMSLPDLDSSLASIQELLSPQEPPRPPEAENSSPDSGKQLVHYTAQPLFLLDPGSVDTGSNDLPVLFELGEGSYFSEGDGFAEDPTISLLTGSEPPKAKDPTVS
Chain of ETV1 (P50549 whole entry): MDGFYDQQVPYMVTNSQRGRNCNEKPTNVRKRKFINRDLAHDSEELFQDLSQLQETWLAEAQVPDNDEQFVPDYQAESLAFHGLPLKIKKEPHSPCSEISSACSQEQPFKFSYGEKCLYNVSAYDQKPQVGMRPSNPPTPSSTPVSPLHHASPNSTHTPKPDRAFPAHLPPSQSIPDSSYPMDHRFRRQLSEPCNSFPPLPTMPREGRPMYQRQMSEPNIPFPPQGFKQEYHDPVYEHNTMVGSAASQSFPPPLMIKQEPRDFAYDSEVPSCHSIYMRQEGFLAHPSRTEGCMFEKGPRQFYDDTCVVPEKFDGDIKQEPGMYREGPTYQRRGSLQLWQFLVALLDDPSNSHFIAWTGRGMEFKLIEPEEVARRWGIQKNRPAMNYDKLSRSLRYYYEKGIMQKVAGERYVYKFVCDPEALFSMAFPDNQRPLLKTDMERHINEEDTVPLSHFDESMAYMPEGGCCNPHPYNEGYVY
Chain of CRX (O43186 whole entry): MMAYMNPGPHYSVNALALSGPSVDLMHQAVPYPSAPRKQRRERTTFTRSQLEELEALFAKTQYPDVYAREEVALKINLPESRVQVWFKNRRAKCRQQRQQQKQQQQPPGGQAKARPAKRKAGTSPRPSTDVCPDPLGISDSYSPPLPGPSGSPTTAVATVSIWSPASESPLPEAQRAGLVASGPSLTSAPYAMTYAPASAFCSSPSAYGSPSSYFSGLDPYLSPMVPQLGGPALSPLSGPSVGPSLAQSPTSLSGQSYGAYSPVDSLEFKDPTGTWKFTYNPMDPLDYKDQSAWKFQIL

As to ATCCAT, the binding signal in [1] is 1.24 fold enrichment (6-mer frequency, TF over GST control); in test [2], 1.17 fold enrichment (6-mer frequency, TF over GST control); in test [3], 1.23 fold enrichment (6-mer frequency, TF over GST control); in [4], 1.16 fold enrichment (6-mer frequency, TF over GST control); in test [5] it was 1.13 fold enrichment (6-mer frequency, TF over GST control); in test [6], 1.14 fold enrichment (6-mer frequency, TF over GST control). Further, the binding signal in test [7] was 1.19 fold enrichment (6-mer frequency, TF over GST control); in test [8], 1.32 fold enrichment (6-mer frequency, TF over GST control); in test [9] it was 1.55 fold enrichment (6-mer frequency, TF over GST control); in test [10], 1.14 fold enrichment (6-mer frequency, TF over GST control); in test [11] it was 1.26 fold enrichment (6-mer frequency, TF over GST control); in [12], 1.11 fold enrichment (6-mer frequency, TF over GST control). Besides, the binding signal in test [13] is 1.17 fold enrichment (6-mer frequency, TF over GST control); in test [14], 1.17 fold enrichment (6-mer frequency, TF over GST control); in [15] it was 1.11 fold enrichment (6-mer frequency, TF over GST control); in [16] it was 1.09 fold enrichment (6-mer frequency, TF over GST control); in test [17], 1.19 fold enrichment (6-mer frequency, TF over GST control); in [18], 1.09 fold enrichment (6-mer frequency, TF over GST control).
